Reference: PubChem BioAssay (NCI)
This is part of a sample that, as a whole, favours compounds with a hit. Of some 83,000 tested, about 20% had one in any assay.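 Testing used 96-well plates and a 48-hour single-concentration exposure. Example: -40 means 40% of the starting cells died.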 The source made the active and inactive calls. The calls were made as follows: active = growth percent below 10; inactive = the rest.

Experiments:
Assay in all cases: NCI-60 one-dose screen, 48 h (100 = growth as untreated, 0 = no growth, -100 = all killed)
Settings in all cases: 10 µM unless noted
SK-MEL-2 melanoma = system: SK-MEL-2 melanoma
EKVX NSCLC = system: EKVX NSCLC
SN12C renal = system: SN12C renal
UO-31 renal = system: UO-31 renal
TK-10 renal = system: TK-10 renal
ACHN renal = system: ACHN renal
CAKI-1 renal = system: CAKI-1 renal
A498 renal = system: A498 renal
CCRF-CEM leukemia = system: CCRF-CEM leukemia
MOLT-4 leukemia = system: MOLT-4 leukemia

Measured: growth

CSCCC1NC(=O)C(C(C)=Nc2ccccc2)=C1O (centres undefined)
inactive: SK-MEL-2 melanoma 129% | EKVX NSCLC 101% | SN12C renal 101% | UO-31 renal 93.4% | TK-10 renal 133% | ACHN renal 113% | CAKI-1 renal 89.3% | A498 renal 102% | CCRF-CEM leukemia 106% | MOLT-4 leukemia 119%

Cc1nc2n[nH]c(N)c2nc1C
inactive: SK-MEL-2 melanoma 103% | EKVX NSCLC 106% | SN12C renal 103% | UO-31 renal 87% | TK-10 renal 104% | ACHN renal 104% | CAKI-1 renal 106% | A498 renal 120% | CCRF-CEM leukemia 101%

COc1ccc2nc(NC(=O)/C(=C/c3cc(OC)c(OC)c(OC)c3)c3ccc(OC)c(OC)c3)sc2c1
inactive: SK-MEL-2 melanoma 95.6% | EKVX NSCLC 77.8% | SN12C renal 99.9% | UO-31 renal 67.4% | TK-10 renal 98.5% | ACHN renal 94.9% | CAKI-1 renal 75.9% | A498 renal 95.7% | CCRF-CEM leukemia 98.6% | MOLT-4 leukemia 83.7%

c1ccc(C(CC2=NCCCN2)c2ccccc2)cc1
active: CCRF-CEM leukemia 9.65%
inactive: SK-MEL-2 melanoma 108% | EKVX NSCLC 97.2% | SN12C renal 90.9% | UO-31 renal 76.8% | TK-10 renal 110% | ACHN renal 104% | CAKI-1 renal 97.6% | A498 renal 111% | MOLT-4 leukemia 92.7%

COc1ccc(-c2nn(-c3cccc(Cl)c3)cc2/C=C2\C(=N)N(c3ccccc3)N=C2N)cc1
inactive: SK-MEL-2 melanoma 69.5% | EKVX NSCLC 48.8% | SN12C renal 45.9% | TK-10 renal 80.7% | ACHN renal 20.7% | A498 renal 75.3% | CCRF-CEM leukemia 12.3%
active: UO-31 renal 6.27% | CAKI-1 renal -27.6% | MOLT-4 leukemia 6.35%

CCCCNCC(O)c1cc2c(Cl)cc(Cl)cc2c2cc(C(F)(F)F)ccc12 (centres undefined)
active: SK-MEL-2 melanoma -65.4% | EKVX NSCLC -59.1% | SN12C renal -82.2% | UO-31 renal -81.2% | TK-10 renal -88.2% | ACHN renal -78.7% | CAKI-1 renal -65.1% | A498 renal -19.7% | CCRF-CEM leukemia -49.6% | MOLT-4 leukemia -54.8%

COc1c(B(O)O)cccc1-c1nc2ccc3[nH]ncc3c2c2c1CCCC2
active: UO-31 renal 0.387% | ACHN renal 3.93% | CAKI-1 renal 5.83% | A498 renal -16.4% | CCRF-CEM leukemia 6.99%
inactive: SK-MEL-2 melanoma 33.7% | EKVX NSCLC 23.6% | SN12C renal 23.7% | TK-10 renal 11.5% | MOLT-4 leukemia 11.5%

COc1cc(NC(C)CCCN)c2ncccc2c1Oc1ccc(Cl)cc1 (centres undefined)
inactive: SK-MEL-2 melanoma 102% | EKVX NSCLC 77.1% | SN12C renal 77.3% | UO-31 renal 41.5% | TK-10 renal 101% | ACHN renal 82.6% | CAKI-1 renal 68.7% | A498 renal 71.1% | CCRF-CEM leukemia 77% | MOLT-4 leukemia 52.9%

CCC(C)C1NC(=O)c2nc(oc2-c2ccccc2)-c2csc(n2)-c2csc(n2)-c2nc(oc2C)-c2coc(n2)CNC(=O)C(C(C)CC)NC1=O (centres undefined)
active: SK-MEL-2 melanoma -80.1% | EKVX NSCLC -71.3% | SN12C renal -65.3% | UO-31 renal -90.1% | TK-10 renal -86.7% | ACHN renal -91.3% | CAKI-1 renal -95.2% | A498 renal -85.3% | CCRF-CEM leukemia -66.4% | MOLT-4 leukemia -66.2%

CCCCCCCCCCCCCCCCCC1=NC(C)(C)CN1C(C)(C)CO
inactive: EKVX NSCLC 27% | SN12C renal 11.6% | A498 renal 78.9%
active: SK-MEL-2 melanoma -69% | UO-31 renal -52.9% | TK-10 renal -35.1% | ACHN renal -75.6% | CAKI-1 renal -65.2% | CCRF-CEM leukemia -52.9% | MOLT-4 leukemia -55.2%

COc1ccccc1/C=N\NC(=S)Nc1ccc(F)cc1
inactive: SK-MEL-2 melanoma 81% | EKVX NSCLC 75.7% | SN12C renal 81.1% | UO-31 renal 62.2% | TK-10 renal 97.5% | ACHN renal 87.5% | CAKI-1 renal 88.5% | A498 renal 67% | CCRF-CEM leukemia 89.2% | MOLT-4 leukemia 57.3%

Oc1c(-c2cc(C(F)(F)F)[nH]n2)cc(Cl)c(OCc2ccc(Cl)cc2)c1-c1ccc(Cl)c(C(F)(F)F)c1
active: SK-MEL-2 melanoma -40.9% | EKVX NSCLC 4.67% | SN12C renal 5.54% | UO-31 renal -27.6% | TK-10 renal 7.21% | ACHN renal 0.909% | CAKI-1 renal -15.7% | A498 renal -51.1% | CCRF-CEM leukemia 5.04% | MOLT-4 leukemia -14.8%

N#Cc1nc(-c2ccc(Cl)cc2)cc(-c2ccc(Nc3nc(N4CCCCC4)nc(N4CCCCC4)n3)cc2)c1N
inactive: SK-MEL-2 melanoma 106% | EKVX NSCLC 91.8% | SN12C renal 104% | UO-31 renal 80% | TK-10 renal 120% | ACHN renal 96.8% | CAKI-1 renal 83.8% | A498 renal 110% | CCRF-CEM leukemia 107% | MOLT-4 leukemia 99.2%

CC(=O)N(C)c1ccc(Nc2cc(C)[nH]c3ccc4ncnc4c23)cc1
inactive: SK-MEL-2 melanoma 116% | EKVX NSCLC 79.4% | SN12C renal 61.7% | UO-31 renal 72.6% | TK-10 renal 79.3% | ACHN renal 55.4% | CAKI-1 renal 80.3% | A498 renal 78.5% | CCRF-CEM leukemia 28.9%
active: MOLT-4 leukemia 1.82%

COc1c(C(=O)/C=C/c2ccc(C)o2)c(O)cc2occc12
inactive: SK-MEL-2 melanoma 82.2% | EKVX NSCLC 68.6% | SN12C renal 82.6% | UO-31 renal 81.2% | TK-10 renal 100% | ACHN renal 97.6% | CAKI-1 renal 74.2% | A498 renal 66.6% | CCRF-CEM leukemia 84.6% | MOLT-4 leukemia 64%

CC(CN1CCN(C)CC1)CN1c2ccccc2Sc2ccc(C(F)(F)F)cc21 (centres undefined)
inactive: SK-MEL-2 melanoma 70% | EKVX NSCLC 70.4% | SN12C renal 47.2% | UO-31 renal 39.2% | TK-10 renal 21% | ACHN renal 38.1% | CAKI-1 renal 37.3% | A498 renal 60.3% | CCRF-CEM leukemia 25.2% | MOLT-4 leukemia 15.9%

COc1cccc(CC(C)=C(c2ccc(OCCCN(C)C)cc2)c2ccc(OCCCN(C)C)cc2)c1
inactive: A498 renal 18.6%
active: SK-MEL-2 melanoma -76.5% | EKVX NSCLC -83.9% | SN12C renal -84.7% | UO-31 renal -97.8% | TK-10 renal -93% | ACHN renal -98.3% | CAKI-1 renal -97.7% | CCRF-CEM leukemia -53.3% | MOLT-4 leukemia -61.4%

CCCCCCCCCCC(C(O)c1ccccc1)N1CCCCC1 (centres undefined)
inactive: SK-MEL-2 melanoma 53.8% | EKVX NSCLC 33.5% | SN12C renal 43.2% | TK-10 renal 76.8% | ACHN renal 42.1% | A498 renal 75.1%
active: UO-31 renal -1.17% | CAKI-1 renal -21.1% | CCRF-CEM leukemia 0.764% | MOLT-4 leukemia 6.36%

Oc1[nH]c2ccccc2c1/C=c1/ccc2c(c1)N=C(c1ccc(C(F)(F)F)cc1)N=2
active: CCRF-CEM leukemia 8.28%
inactive: SK-MEL-2 melanoma 27.9% | EKVX NSCLC 51.1% | SN12C renal 63.7% | UO-31 renal 73.1% | TK-10 renal 75.5% | ACHN renal 58.7% | CAKI-1 renal 32.8% | A498 renal 35% | MOLT-4 leukemia 35.5%

N#Cc1nc(-c2cccc(Br)c2)cc(-c2ccc(Nc3nc(N4CCCCC4)nc(N4CCCCC4)n3)cc2)c1N
inactive: SN12C renal 16.7% | CCRF-CEM leukemia 11.4%
active: SK-MEL-2 melanoma -10.7% | EKVX NSCLC 5.85% | UO-31 renal -78.8% | TK-10 renal -87.8% | ACHN renal -96.3% | CAKI-1 renal -75.5% | A498 renal -20% | MOLT-4 leukemia 8.61%

CCCCNCC(O)c1cc(-c2ccc(C(F)(F)F)cc2)nc(-c2ccc(C(F)(F)F)cc2)c1 (centres undefined)
active: SK-MEL-2 melanoma -67.1% | EKVX NSCLC -61.8% | SN12C renal -73.2% | UO-31 renal -88.2% | TK-10 renal -94.4% | ACHN renal -71.6% | CAKI-1 renal -73% | A498 renal -68.1% | CCRF-CEM leukemia -36.4% | MOLT-4 leukemia -56.7%

CC1(C)C2CCC(O)(C(=O)O)C1C2 (centres undefined)
inactive: SK-MEL-2 melanoma 106% | EKVX NSCLC 103% | SN12C renal 104% | UO-31 renal 81.9% | TK-10 renal 120% | ACHN renal 111% | CAKI-1 renal 94% | A498 renal 109% | CCRF-CEM leukemia 112% | MOLT-4 leukemia 115%

Brc1cccc(-n2ncc3c(Nc4ccc(-c5nnc(-c6ccccc6)o5)cc4)ncnc32)c1
inactive: SK-MEL-2 melanoma 115% | EKVX NSCLC 102% | SN12C renal 97.8% | UO-31 renal 75.9% | TK-10 renal 120% | ACHN renal 96.7% | CAKI-1 renal 90.4% | A498 renal 109% | CCRF-CEM leukemia 118% | MOLT-4 leukemia 108%

COc1cc2nccc(Oc3ccc(NC(=O)C4(C(=O)Nc5ccc(F)cc5)CC4)cc3)c2cc1Oc1ccc(N)cn1
active: A498 renal -20.9%
inactive: SK-MEL-2 melanoma 54.3% | EKVX NSCLC 15.9% | SN12C renal 14.8% | UO-31 renal 19.8% | TK-10 renal 36.3% | ACHN renal 18.6% | CAKI-1 renal 43.5% | CCRF-CEM leukemia 61.2% | MOLT-4 leukemia 29.5%

Cc1[nH]nc2ccc3nc(-c4ccc5[nH]ncc5c4)c4c(c3c12)CCCC4
active: SK-MEL-2 melanoma -15.5% | ACHN renal 6.93% | A498 renal -10.8% | MOLT-4 leukemia 3.85%
inactive: EKVX NSCLC 20.2% | SN12C renal 23.2% | UO-31 renal 12.8% | TK-10 renal 10.3% | CAKI-1 renal 12.5% | CCRF-CEM leukemia 16.8%

Cn1nc(C(F)(F)F)cc1-c1cc(Cl)c(OCc2ccc(Cl)cc2)c(-c2ccc(Cl)c(C(F)(F)F)c2)c1O
active: SK-MEL-2 melanoma -33.8% | EKVX NSCLC 4.62% | SN12C renal 5.76% | UO-31 renal 0.656% | TK-10 renal 2.92% | ACHN renal -11.4% | CAKI-1 renal -19.2% | A498 renal -41.9% | CCRF-CEM leukemia 9.85% | MOLT-4 leukemia -14.2%

CC1C2CCC(C2)C1COCCOCCO (centres undefined)
inactive: SK-MEL-2 melanoma 112% | EKVX NSCLC 112% | SN12C renal 109% | UO-31 renal 98.7% | TK-10 renal 109% | ACHN renal 106% | CAKI-1 renal 105% | A498 renal 83.7% | CCRF-CEM leukemia 112% | MOLT-4 leukemia 97.6%
